Laboratory results published in PubChem BioAssay (NCATS).
Results filed as inconclusive are left out. Activity calls are given as the source filed them. Calls follow the shape of the full dose curve.

Assay: qHTS Assay for Lipid Storage Modulators (AID 1519)
Conditions: Drosophila S3 cells, BODIPY lipid droplet/cell ratio, laser cytometry; at 57.5 µM (top of the series); cells loaded with oleic acid
In short: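 Cells seeded at 5,000 per well were treated with compounds over a concentration series and loaded with oleic acid (400 uM, as added). Lipid droplet fluorescence (488 nm excitation, 500-530 nm channel) was read by laser-scanning cytometry and normalized to 20 uM Triacsin C.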
% is scaled to controls: 0 for no effect and ±100 for the full control effect.

Activity change, negative = inhibition, inactive:
CC1=C(CCC(=O)O)c2cc3nc(cc4[nH]c(cc5[nH]c(cc1n2)c(C)c5C(C)O)c(C)c4C(C)O)C(C)=C3CCC(=O)O (centres undefined) 3.12%
C/C(=C\CNc1ncnc2nc[nH]c12)CO -1.3%
CCC(C)C(=O)OC1CCC=C2C=CC(C)C(CCC3CC(O)CC(=O)O3)[C@@H]21 (some centres undefined) 0.311%
C[C@]1(c2ccccc2)OC(C(=O)O)=CC1=O -2%
Cc1cc(O)c(C=O)c2c1C(=O)Oc1c(COC(=O)/C=C/C(=O)O)c(O)c(C(=O)O)c(C)c1O2 4.28%
OCC1OC([S-])[C@H](O)C(O)C1O.[Au+] (some centres undefined) 9.01%
COC(=O)N/N=C/C1=C[N+](=O)c2ccccc2[N+]1=O 12.7%
CN1CC(=O)N=C1N 4.35%
CNC1CC(N)[C@H](O)[C@@H](O[C@@H]2OC(CO)C3OC4(OC(C(N)CO)C(O)C(O)C4O)O[C@@H]3[C@H]2O)C1O (some centres undefined) 3.46%
COC1C=CO[C@@]2(C)Oc3c(C)c(O)c4c(O)c(c(C=NN5CCN(C)CC5)c(O)c4c3C2=O)NC(=O)/C(C)=C\C=CC(C)C(O)[C@@H](C)C(O)C(C)[C@H](OC(C)=O)C1C (some centres undefined) -0.247%
CC(=O)N[C@@H]1C(O)OC(CO)C(O)C1O (some centres undefined) 4.62%
CCC(CCC(C)C1CCC2C3CC=C4CC(O)CC[C@@]4(C)C3CC[C@@]12C)C(C)C (some centres undefined) 3.18%
O=C1OC(CO)C(O)C(O)C1O (centres undefined) 6.29%
COc1ccc(CC(N)C(=O)NC2C(CO)OC(n3cnc4c(N(C)C)ncnc43)C2O)cc1 (centres undefined) -15.4%
